From PubChem BioAssay AID1851 (National Center for Advancing Translational Sciences (NCATS), 2009)
Values joined by “and” are separate entries in the source; they are usually repeats but may differ in a detail not shown here. Identical values can stand only once. The campaign covered roughly 16,000 compounds. About 5,800 (36%) were called active. Not shown: some 23% with an inconclusive outcome. Calls follow the shape of the dose curve; as a rule, active = well fitted curve in the direction sought with a large enough effect; inconclusive = small, poorly fitted or top-dose-only effect, or effect the other way; inactive = no such curve, though single readings can be large or run the other way. The list shows a part of the results. A structure can be active in one record and inactive in another.

molecular target: Cytochrome P450 2C19 (Homo sapiens) (UniProt P33261); assay: Cytochrome panel assay with activity outcomes; details: recombinant CYP, pro-luciferin dealkylation, luminescence, p450-cyp2c19; series mostly up to 57.1 µM; activity, negative = inhibition: at the top concentration
Sequence (P33261 whole entry, looked up): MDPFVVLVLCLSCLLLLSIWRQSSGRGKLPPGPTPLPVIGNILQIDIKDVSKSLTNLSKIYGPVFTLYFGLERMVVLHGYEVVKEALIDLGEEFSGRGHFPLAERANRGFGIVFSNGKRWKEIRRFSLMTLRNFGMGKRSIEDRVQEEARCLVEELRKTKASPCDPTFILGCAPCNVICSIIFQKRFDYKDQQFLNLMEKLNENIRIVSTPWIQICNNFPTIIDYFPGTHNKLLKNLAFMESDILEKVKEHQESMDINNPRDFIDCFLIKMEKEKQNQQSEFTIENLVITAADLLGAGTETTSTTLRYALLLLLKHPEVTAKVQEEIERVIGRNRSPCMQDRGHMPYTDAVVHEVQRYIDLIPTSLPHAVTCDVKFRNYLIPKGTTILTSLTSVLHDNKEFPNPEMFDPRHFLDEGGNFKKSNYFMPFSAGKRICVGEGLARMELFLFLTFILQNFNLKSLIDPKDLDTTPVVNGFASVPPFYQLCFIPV
Experimental: The P450 gene superfamily is involved in the metabolism and clearance of xenobiotics. This assay used various human CYP P450 isozymes to measure the dealkylation of various pro-luciferin substrates to luciferin. The luciferin is then measured by luminescence after the addition of a luciferase detection reagent. Pro-luciferin substrate concentration in the assay was equal to its KM for its CYP P450 isozyme. Inhibitors and some substrates limit the production of luciferin, and decrease measured luminescence.
NCGC Assay Protocol Summary:
1, Reagent, 2 uL, Isozyme and Pro-Luciferin
2, Library compounds, 23 nl, 40 uM to 0.24 nM dilution series
3, Controls, 23 nl, Isozyme specific inhibitor
4, Reagent, 2 uL, NADPH regeneration solution
5, Incubation time, 60 min, Isozyme specific temperature
6, Reagent, 4ul, Detection reagent
7, Incubation time, 20 min, Isozyme specific temperature
8, Detection, 1 sec, ViewLux luminescent read
The luciferase-based P450-GloTM Screening Systems were obtained from Promega (Madison, WI) for CYP 1A2 (V9770), CYP 2C9 (V9790), CYP2 C19 (V9880), CYP 2D6 (V9890), and CYP 3A4 Luciferin-PPXE (V9910) and were adapted for 1,536-well microplates and an automated protocol. The control compounds furafylline for 1A2 (F124), sulfaphenazole for CYP 2C9 (S0758), ketoconazole for CYP 2C19 (K1003), quinidine for 2D6 (Q3625), and ketoconazole for 3A4 (K1003) were purchased from Sigma Aldrich (St. Louis, MO). Recombinant P450 enzymes were obtained from baculovirus constructs expressed in insect cells (BD/Gentest).
Medium-binding white solid Kalypsys plates used. Mixtures kept on ice. 1A2: 10 nM 1A2, 100 uM Luc-ME, 100 mM KPO4; 2C9: 10 nM 2C9, 100 uM Luc-H, 25 mM KPO4; 2C19: 5 nM 2C19, 10 uM Luc-H EGE, 50 mM KPO4; 2D6: 5 nM 2D6, 30 uM Luc-ME EGE, 100 mM KPO4; 3A4: 10 nM, 25 uM Luc-PPXE. All amounts are reflected in their final concentration, working concentration is 2x.
NADPH regeneration solution: 1.3 mM NADP+, 3.3 mM glucose-6-phosphate, 3.3 mM MgCl2, 0.4 U/mL glucose-6-phosphate dehydrogenase for all isozymes, 200 mM KPO4 for 3A4. Mixture prepared at RT but kept on ice during automated run.
RT incubation in auxilliary plate hotel for 1A2, 2D6, and 3A4; 37C for 2C9 and 2C19.
Keywords: P450, CYP1A2, CYP2C19, CYP2C9, CYP2D6, CYP3A4, Luciferase, MLSMR, MLSCN, NIH Roadmap, qHTS, NCGC
% is scaled to controls: 0 for no effect and ±100 for the full control effect.

| SMILES | AC50 | activity, negative = inhibition |
| --- | --- | --- |
| CC(=O)O/C(=C1/C[C@H]2[C@@H]3CC=C4C[C@@H](OC(C)=O)CC[C@]4(C)[C@@H]3CC[C@]2(C)C1=O)C(F)(F)F |  | 10.6% [at 11.4 µM] (inactive) |
| N[C@H](Cc1o[nH]c(=O)c1Cl)C(=O)O | 1.26 µM (active) |  |
| O=C(NCP(=O)(O)O)c1cccnc1 |  | 26.5% [at 11.4 µM] (inactive) |
| C(=C/c1ccccc1)/CN1CCN(CCOC(c2ccccc2)c2ccccc2)CC1 | 10 µM (active) |  |
| CCNC(=O)O/N=C(\C)c1sc(-c2ccccc2)nc1C | 11.2 µM (active) |  |
| C[N+]1(C)CCc2cc3c(cc2[C@@H]1[C@@H]1OC(=O)c2c1ccc1c2OCO1)OCO3 |  | 18.5% (inactive) |
| O=C1C2CCN(CC2)C1(CO)CO | 0.631 µM (active) | -4.59% [at 11.4 µM] (inactive) |
| CC[N+](CC)(CCCNC1=CC(=O)C(NCCC[N+](CC)(CC)Cc2ccccc2)=CC1=O)Cc1ccccc1 |  | -21.1% (inactive) |
| COc1ccc(C(=O)NC2CC3CCCC(C2)N3CC(C)C)cc1OC (stereo unspecified) |  | -7.42% (inactive) |
| O=C(O)Cc1cccnc1C(=O)O |  | -6.16% (inactive) |
| CCC(COC(=O)NC)NC(=O)Oc1ccccc1 (stereo unspecified) |  | -27.3% (inactive) |
| CN1[C@@H]2CC[C@H]1CC(O[C@@H](c1ccccc1)c1ccccc1N)C2 (stereo partly specified) | inactive |  |
| C1CCc2nnnn2CC1 | inactive |  |
| CN1C(=O)COc2c(C(=O)N[C@@H]3CN4CCC3CC4)cc(Cl)cc21 |  | -29.5% (inactive) |
| NC1=Nc2ccccc2Oc2ccccc21 |  | -23.9% (inactive) |
| O=C(Nc1ccc(Cl)cc1)Nc1nccs1 | 25.1 µM (active) |  |
| N[C@@H](CCCCP(=O)(O)O)C(=O)O |  | -26.8% (inactive) |
| CC(=O)OCC(=O)[C@@H]1CC[C@H]2[C@H]3CC[C@H]4C[C@@H](O)CC[C@]4(C)[C@@H]3C(=O)C[C@@]12C |  | -17.1% [at 25.6 µM] (inactive) |
| [N-]=[N+]=CC(=O)CC[C@H](N)C(=O)O |  | 0.0153% [at 11.4 µM] (inactive) |
| CN1[C@@H]2CC[C@H]1CC(NC(=O)c1nn(C)c3ccccc13)C2 (stereo partly specified) |  | -7.12% (inactive) |
| COc1cc(CNC(=O)CCCC/C=C\C(C)C)ccc1O | inactive and 6.31 µM (active) |  |
| CC1=C2C(=O)[C@@H]3[C@@H](CC=C4C[C@@H](O)CC[C@@]43C)[C@H]2CC[C@@]12O[C@H]1C[C@H](C)CN[C@H]1[C@@H]2C |  | 15.9% [at 11.4 µM] (inactive) |
| CCCc1cc2c(n1Cc1cccc(Cl)c1)C(C)C1CN(C(=O)c3ccccc3)C(C)(C(=O)OC)C21 (stereo unspecified) | 15.8 µM (active) |  |

| SMILES | AC50 | activity, negative = inhibition |
| --- | --- | --- |
| CC1=C(CC[C@H](C)CO)O[C@@H]2C[C@@H]3[C@H]4CC[C@H]5C[C@@H](O)CC[C@]5(C)[C@@H]4CC(=O)[C@@]3(C)[C@@H]12 |  | -3.33% [at 11.4 µM] (inactive) |
| C[C@@H]1Cc2cc3c(cc2C(c2ccc(N)cc2)=NN1)OCO3 | 2 µM (active) |  |
| C[C@@]12C=CC(=O)C=C1CC[C@@H]1C2=CC[C@]2(C)[C@@H]1CC[C@H]2C(=O)CN1CCN(c2cc(N3CCCC3)nc(N3CCCC3)n2)CC1 |  | -31% (inactive) |
| O=C(O)c1nn(Cc2ccc(Cl)cc2Cl)c2ccccc12 |  | -10% (inactive) |
| COc1ccc(C[C@H]2c3cc(OC)c(OC)cc3CCN2C)cc1OC |  | -22.8% [at 25.6 µM] (inactive) |
| O=c1cc(-c2ccc(O)cc2)oc2cc(O)cc(O)c12 |  | -28.2% (inactive) |
| O=C(c1cc(-c2ccccc2)nc2ccccc12)N1CCC2(CC1)OCCO2 | 10 µM (active) |  |
| Cc1ccc(OP(=O)(Oc2ccc(C)cc2)N2C=Cc3ccccc3[C@H]2C#N)cc1 | 2.51 µM (active) |  |
| CC(C)CN1CC2(CCN(C(=O)Oc3ccccc3)CC2)C1 |  | 3.45% (inactive) |
| CC(C(=O)c1c[nH]c2ccccc12)N1CCSCC1 (stereo unspecified) | 8.91 µM (active) |  |
| COc1cc(CCN)ccc1O |  | 42.9% (inactive) |
| Nc1ccc(CCN2CCN(c3cccc(C(F)(F)F)c3)CC2)cc1 | 7.94 µM (active) |  |
| O[C@@H](c1cc(-c2ccccc2)nc2c1ccc1ccccc12)[C@@H]1CCCCN1 |  | -42.2% [at 11.4 µM] (inactive) |
| CC(=O)O[C@@H]1CN2CCC1CC2 | inactive |  |
| CC(C)[C@]1(O)[C@@H](OC(=O)c2ccc[nH]2)[C@]2(O)[C@@]3(C)C[C@@]4(O)O[C@@]5([C@H](O)[C@@H](C)CC[C@]35O)[C@]2(O)[C@]41C |  | 23.6% [at 11.4 µM] (inactive) |
| O=C(O)CP(=O)(O)c1ccc(Cl)cc1 |  | -4.15% (inactive) |
| O=C(Nc1ccccc1)N1CCC2(CC1)CCN(C(=O)Oc1ccccc1)CC2 |  | -36.7% (inactive) |
| CN(C(=O)Cc1ccc(Cl)c(Cl)c1)[C@H](CN1CCCC1)c1ccccc1 | 0.316 µM (active) |  |
| CC(C)C[C@H](NP(=O)(O)O[C@@H]1O[C@@H](C)[C@@H](O)[C@@H](O)[C@H]1O)C(=O)N[C@@H](Cc1c[nH]c2ccccc12)C(=O)O |  | 34.5% (inactive) |
| COc1ccc2c(c[n+](C)c3c4cc5c(cc4ccc23)OCO5)c1OC | 10 µM (active) |  |
| C[C@@]12CC[C@@H]3[C@H](CCC4=CC(=O)CC[C@]43C)[C@@H]1CC[C@@H]2C(=O)COS(=O)(=O)c1ccc(Br)cc1 |  | -21.8% [at 11.4 µM] (inactive) |
| CC(=O)N1CC[N+](C)(C)CC1 |  | -17.8% (inactive) |
